The full list was thinned out, with hits kept by preference.
LASV entry inh: qHTS for Inhibitors of binding or entry into cells for Lassa Virus; hit rate 1.2% among 300,000; Potency, µM (doses to about 37.9 µM), without a hit: at the top dose activity change, negative = inhibition, most hits filed as inhibitors; AID 540256, 2011; Lassa virus pseudotype entry inhibition, cell reporter; calls by dose curve; tested in HEK293 cells; also: potency is read from the fitted curve at half-maximal effect; % is scaled to controls: 0 for no effect and ±100 for the full control effect; nearly all actives have a fitted effect of over 50% in size
VACV Venus inh: qHTS for Stage-Specific Inhibitors of Vaccinia Orthopoxvirus: Venus Reporter Primary qHTS. hit rate 0.46% among 330,000. Potency, µM (titrated, usually from 36.5 µM), for inactives: top-dose activity change, negative = inhibition, usual class: inhibitors. Vaccinia virus Venus reporter expression, fluorescence; calls by dose curve; tested in A549 cells; also: potency is read from the fitted curve at half-maximal effect; % is scaled to controls: 0 for no effect and ±100 for the full control effect; nearly all actives have a fitted effect of over 30% in size
Shiga inhibitor: A qHTS for Small Molecule Inhibitors of Shiga Toxin; Vero cells, Shiga toxin protein synthesis inhibition reporter; inhibition, % at 38.7 µM; hit rate 9.2% among 290,000; AID 2315, 2010; in the data active = inhibition mostly above about 28%, no sharp cut-off; inactive = mostly below about 43%; also: 0% is about no effect
Vaccinia mCherry: qHTS for Stage-Specific Inhibitors of Vaccinia Orthopoxvirus: mCherry Reporter Primary qHTS | AID 720579, 2013 | Vaccinia virus mCherry reporter infection, fluorescence | Potency, µM (top dose mostly 36.5 µM), without a hit: at the highest dose activity change, negative = inhibition, actives largely listed as inhibitors | hit rate 0.63% among 310,000; calls by dose curve; tested in A549 cells; also: potency is read from the fitted curve at half-maximal effect; % is scaled to controls: 0 for no effect and ±100 for the full control effect; nearly all actives have a fitted effect of over 35% in size
Cycloheximide cs: Cycloheximide Counterscreen for Small Molecule Inhibitors of Shiga Toxin | hit rate 12% among 300,000 | max response, % | cell reporter, cycloheximide protein synthesis inhibition counterscreen; in the data active = max response mostly above about 13%, no sharp cut-off; inactive = mostly below about 14%; also: read at 38.3 µM for the half of the compounds with a filed dose; 0% is about no effect
Marburg entry inh: qHTS for inhibitors of binding or entry into cells for Marburg Virus | Marburg virus pseudotyped entry inhibition, cell reporter | Potency, µM (doses to about 37.8 µM), for the others: at the top dose activity change, negative = inhibition, actives largely listed as inhibitors | hit rate 1.8% among 300,000; calls by dose curve; tested in HEK293 cells; also: potency is read from the fitted curve at half-maximal effect; % is scaled to controls: 0 for no effect and ±100 for the full control effect
An asterisk follows results filed as active; i = inactive; ? = inconclusive; nt = no result shown; + = active, no number; [ ] = another dose, or the depositor's remark.

SMILES	LASV entry inh	VACV Venus inh	Shiga inhibitor	Vaccinia mCherry	Cycloheximide cs	Marburg entry inh
Cc1cc(-c2ccccc2)n(-c2cc(N/N=C/c3ccccc3O)ncn2)n1	4.5µM*	?	-18	?	-3	8.9µM*
COc1ccccc1NC(=O)C(=O)N/N=C(\C)CC(=O)Nc1ccc(OCc2ccccc2)cc1	-14%	?	21	nt	23	14%
Cc1cc(SCC(=O)N/N=C/c2ccc(C(=O)O)cc2)nc2ccccc12	27%[46.1 µM]	-7%	-8	i	-3	20%[46.1 µM]
CC(=O)c1[nH]c(C)c(C(C)=O)c1C	4%	-13%	-10	-15%	3	26%[46.1 µM]
O=C(O)c1cc(-c2ccc(C(F)(F)F)cc2)nc2n[nH]c(-c3ccccc3)c12	-18%[46.1 µM]	-10%	nt	-10%	nt	nt
CCOC(=O)CNC(=O)c1cc(OC)cc(OC)c1	9%	-14%	33	-19%	7	13%[46.1 µM]
O=C(O)c1ccccc1C(=O)c1ccc(-c2ccccc2)cc1	nt	nt	92*	nt	44*	nt
CCOC(=O)C(C)/C(C)=N\Nc1ccc([N+](=O)[O-])cc1[N+](=O)[O-] (stereo not drawn)	-9%[46.1 µM]	-3%	-7	-12%	11	?
CCOc1ccc2[nH]c3c(NCCO)ncnc3c2c1	nt	nt	36	nt	20*	nt
COc1ccc(NC(=O)CCn2cc(C)c3ccccc32)cc1	?	-10%	56*	?	48*	-10%
COc1ccc(Oc2ccc(N/C=C/C(=O)C(C)(C)C)cc2)cc1	nt	nt	39*	nt	25*	nt
Cc1c2cnn(CC(=O)NCC(C)c3ccccc3)c(=O)c2c(C)n1Cc1cccc(Cl)c1 (stereo not drawn)	-1%[46.1 µM]	-12%	nt	2%	nt	17%[46.1 µM]
CCc1nnc(NC(=O)c2ccc(-c3ccccc3F)o2)s1	?	2%	28	i	22*	15%[46.1 µM]
O=C(c1ccc2c(c1)OCO2)N(Cc1cc2ccc(F)cc2nc1N1CCC(O)CC1)CC1CCCO1 (stereo not drawn)	nt	38%	nt	12%	nt	nt
O=C(C[n+]1cccc2ccccc21)c1ccc(F)cc1	nt	3%	nt	i	nt	nt
CCOc1ccc(S(=O)(=O)Nc2ccc(C(=O)N/N=C(\C)c3ccc(-n4ccnc4)cc3)cc2)cc1	?	-16%	13	-19%	6	11µM*
COc1ccc(-c2nc3cccc(C)n3c2NCc2ccco2)cc1OC	-28%	-2%	-4	nt	16*	?
CCOc1cc(CNCCc2ccc(S(N)(=O)=O)cc2)ccc1OCc1ccccc1	?	nt	-19	nt	-2	6.5µM*
COc1ccc(NC(=O)Cn2c(=O)n(Cc3nc(C)no3)c(=O)c3cc4c(cc32)OCO4)cc1OC	0%[46.1 µM]	-9%	nt	-16%	nt	nt
S=C(NCCc1ccccc1)NCCN1CCOCC1	?	2%	16	i	6.9*	?
O=C(Nc1nnc(-c2ccccc2)o1)c1nc2ccccc2s1	nt	-25%	2	-30%	-4	nt
CCCn1c2ccccc2c2cnn(CC(=O)Nc3cccc(C(=O)OCC)c3)c(=O)c21	0%[46.1 µM]	-11%	nt	-1%	nt	nt
CC(C)Nc1nc2c(-c3cccc(Br)c3)nnn2c2ccccc12	25%[46.1 µM]	1%	nt	-3%	nt	?
Cc1nnc(SCC(=O)Nc2ccc(O)cc2)c2ccccc12	-29%[46.1 µM]	-16%	-10	?	11	?
O=C(NC1CC1)c1ccc2c(c1)N(Cc1ccccc1)CCS2	nt	nt	17	nt	10	nt
SMILES	LASV entry inh	VACV Venus inh	Shiga inhibitor	Vaccinia mCherry	Cycloheximide cs	Marburg entry inh
Cc1nc(Cl)sc1C(=O)Nc1ccc2ccccc2c1	?	-7%	192*	i	66*	?
CCn1c2c(c(=O)n3ncc(C(=O)N4CCN(c5ccc(C(C)=O)cc5)CC4)c13)CN(Cc1ccc(OC)cc1)CC2	10µM*	-17%	nt	-24%	nt	nt
Cc1ccc2nc(CCc3nc4ccc(C)cc4o3)oc2c1	-10%	nt	16	nt	5	-4%
O=C(NC(=S)Nc1cccnc1)c1ccccc1	nt	0%	71*	-4%	28*	?
CC(C)c1ccc(N=C2NN=C(c3cccs3)CS2)cc1	?	-27%	87*	-16%	41*	?
Cc1c(/C=C/C(=O)c2ccc(Cl)s2)cnn1C	-3%	nt	37	nt	27*	?
CCCC(CCC)C(=O)Nc1cccc(-c2cn3cccnc3n2)c1	-9%[46.1 µM]	-3%	nt	-20%	nt	nt
CCCC[C@@H]1CNCCN1CCc1cc(C(F)(F)F)cc(C(F)(F)F)c1	nt	?	nt	-27%	nt	nt
CC(=O)Nc1cccc(NC(=O)CSc2ncc(-c3ccc(Cl)cc3)n2Cc2ccco2)c1	?	?	-6	?	2	?
CCn1c(C)nc2cc(C(=O)NNC(=S)Nc3ccc(Cl)cc3)ccc21	nt	nt	25	nt	22*	nt
COc1ccc(NC(=O)c2c(F)c(F)c(F)c(F)c2F)cc1Cl	2%	?	24	?	6	0%
CCCCCC(=O)N1C[C@@H](n2cc(COC(=O)c3ccccc3)nn2)[C@H](O)C[C@H]1c1ccccc1	3%[46.1 µM]	nt	nt	nt	nt	nt
O=C(c1ccco1)N1CCN(C(=O)c2ccc(COc3ccc(Cl)cc3Cl)o2)CC1	13µM*	nt	nt	nt	nt	?
Cc1ccc(CSCC(=O)Nc2ccccc2)cc1	28%[46.1 µM]	-9%	26*	i	32*	?
S=C1N(c2ccccc2)C(c2ccccc2)N2CCCN12 (stereo not drawn)	18µM*	-9%	7	-10%	9	-1%
COc1ccc(OC)c(N=CC2=C(O)CC(C)(C)CC2=O)c1	2%	0%	-5	-13%	4	0%
C=CCN(C(=O)CSc1nc2ccsc2c(=O)n1Cc1ccc(C(=O)O)cc1)c1ccccc1	nt	-4%	nt	-12%	nt	nt
CC(=O)N1CCCc2cc(S(=O)(=O)N3CCCC(C(=O)N4CCN(c5cc(C)ccc5C)CC4)C3)ccc21 (stereo not drawn)	5.6µM*	-18%	-6	-16%	-7	?
Cc1cc(NC(=O)Nc2cc(Cl)ccc2C)no1	nt	-13%	9	-5%	12*	nt
O=C(O)c1cc(-c2ccc(Br)s2)nc2ccccc12	nt	nt	34*	nt	17*	nt
CNC(=O)/C(C#N)=C/c1ccc(OCCOc2ccccc2)cc1	nt	nt	15	nt	11*	nt
CC(C)C(=O)Nc1ccc(-c2nc3cccnc3o2)cc1	?	nt	+	nt	33*	?
COc1ccc(/C=N/NC(=O)c2cc(C3CC3)[nH]n2)cc1OC	1%	-13%[7.34 µM]	52*	-11%[7.34 µM]	11	-1%[46.1 µM]
